Drawing on PubChem BioAssay AID485344 (National Center for Advancing Translational Sciences (NCATS), 2010), this text covers inhibition for 96 compounds.

The campaign covered roughly 340,000 compounds. About 6,900 (2%) were called active. For the sample, actives were picked, then their nearest neighbours and some compounds at random. Values without a mark were called inactive. Cut-off read from the data, not from the text of the source: active = inhibition above about 30%; inactive = below that, where a call was filed.

Chain of D(2) dopamine receptor (Homo sapiens) (P14416 whole entry, looked up): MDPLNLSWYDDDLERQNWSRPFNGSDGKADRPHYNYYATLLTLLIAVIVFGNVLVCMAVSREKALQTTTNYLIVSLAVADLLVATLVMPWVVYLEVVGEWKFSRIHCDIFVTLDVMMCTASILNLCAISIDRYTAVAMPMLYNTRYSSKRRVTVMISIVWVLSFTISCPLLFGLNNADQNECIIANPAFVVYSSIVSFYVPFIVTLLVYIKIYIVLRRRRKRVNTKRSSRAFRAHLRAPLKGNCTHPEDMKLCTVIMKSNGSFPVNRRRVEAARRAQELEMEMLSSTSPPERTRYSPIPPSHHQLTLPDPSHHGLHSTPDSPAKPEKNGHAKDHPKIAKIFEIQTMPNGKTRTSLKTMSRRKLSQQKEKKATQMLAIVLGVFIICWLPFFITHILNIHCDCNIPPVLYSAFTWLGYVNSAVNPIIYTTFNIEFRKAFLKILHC

This test has as its target D(2) dopamine receptor (Homo sapiens) (UniProt P14416). As to the kind of experiment: HTS Assay for Allosteric Antagonists of the Human D2 Dopamine Receptor: Primary Screen for Antagonists. Note: 0% is about no effect. The settings on record: HEK293 TREx D2 cells, calcium flux, dopamine EC80; at 10 µM; hits give high values. Put shortly:
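In this primary screen, negative modulation is detected by tracking calcium flux after an EC80 dopamine challenge in inducible HEK293 T-REx D2 cells preexposed to test compound for 180 s.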
In general terms: Calcium assays in cells follow changes in intracellular calcium, usually with a dye or a luminescent sensor.
Take `COc1cc(C)c(C)cc1S(=O)(=O)N1CCCc2ccccc21`: the inhibition was -2.59%. `Cc1ccc(-c2nn(-c3ccccc3)cc2C(=O)NCCCN2CCCC2=O)cc1`: the inhibition was -11.6%.

Take `N#CC1(NC(=O)COC(=O)Cc2n[nH]c(=O)c3ccccc23)CCCCC1`: the inhibition was -5.98%. With `Cc1ccc(NC(=O)CCC(=O)N2CCC(c3ccccc3)=N2)cc1S(=O)(=O)N1CCCCC1` the figure was -6.66%; with `CCCCN(C(=O)c1ccc2ccccc2c1)c1c(N)n(CCCC)c(=O)[nH]c1=O`, -22.6%. In the case of `CN(CC(=O)Nc1cccc(F)c1)C(=O)C1CC(=O)N(CCc2ccccc2)C1` (stereo unspecified) it was 33.5% (active); in that of `Cc1nn(Cc2ccccc2)c(C)c1C(=O)N1CCN(CC(=O)Nc2ccccc2Cl)CC1`, 0.422%; in that of `CC(=O)c1ccccc1NC(=O)C1CC(=O)N(c2ccc3c(c2)OCCO3)C1` (stereo unspecified), -6.21%. As for `CCOc1ncccc1C(=O)Nc1ccc(S(=O)(=O)Nc2nc(C)cc(C)n2)cc1`, the inhibition was -33.5%. In the case of `CCOC(=O)N1CCC(NC(=O)COc2cc(=O)n(C)c3ccccc23)CC1`, the inhibition was 7.2%. In the case of `C=CCSc1ccc(S(=O)(=O)N2CCN(C)CC2)cn1` it was 6.94%; in that of `COc1ccc(CCC(C)N2CCc3ccccc3C2)cc1` (stereo unspecified), 55% (active). In the case of `CC1CC(C)CN(CCOc2cccc3ccccc23)C1` (stereo unspecified) it was 55.1% (active). Take `CCN(C(=O)COC(=O)c1c(NC(C)=O)sc(C)c1C)C1CCS(=O)(=O)C1` (stereo unspecified): the inhibition is 9.33%.

For the compound `NS(=O)(=O)c1ccc(-c2ccc(/C=C3\SC(=O)NC3=O)o2)cc1`, the inhibition is 47.3% (active).

With `CCCC(NCC(=O)Nc1ccccc1C(=O)NC1CC1)c1ccccc1` (stereo unspecified), the inhibition is -15.9%. In the case of `Cc1n[nH]c(=O)c2c(NC(=O)CSc3ccccc3F)oc(C)c12` it was 0.909%; in that of `Cc1ccc(Nc2nnc(SC(C)C(=O)NC3CC3)s2)cc1` (stereo unspecified), -31.5%; in that of `CCCN(CC1CC1)C(=S)NC(=O)c1ccccc1Br`, 6.85%. In the case of `O=[N+]([O-])c1ccccc1OCCCCN1CCCCC1` it was 93.9% (active). In the case of `Cc1cccc(NC(=O)CCN2CC(C)CC(C)C2)c1` (stereo unspecified), the inhibition was 4.5%. With `C#CCOCCOCCOCCNc1nc(N2CCN(C(=O)Cn3cc(CCCCN)nn3)CC2)nc(N2CCN(C(=O)[C@H](CCCCN)n3cc(CCC(=O)O)nn3)CC2)n1` the figure was -10.9%; with `OC(COc1ccc(F)cc1Cl)CN1CCc2ccccc2C1` (stereo unspecified), 68.3% (active). With `CN(CC(=O)Nc1ccc(Cl)c(C(F)(F)F)c1)C(=O)CCC(=O)c1ccccc1` the figure was 5.01%; with `CCC(C)N(C(=O)CSc1ncnc2c1cnn2-c1ccccc1)C1CCS(=O)(=O)C1` (stereo unspecified), 1.86%. With `CCC1(CC)NC(=O)N(CC(=O)OCC(=O)c2cc(C)c(C)cc2C)C1=O` the figure was -22.9%; with `Cc1nc(N)nc(SCc2ccc([N+](=O)[O-])cc2)c1N`, 12.4%; with `Clc1ccc(C[n+]2cc(-c3ccccc3)n3c2CCC3)cc1`, -18.7%.

On to `CC(=O)NCC(=O)N(Cc1ccco1)C1(C(=O)NC2CCCC2)CCCCC1`, for which the inhibition is 22.2%. In the case of `Cc1ccsc1C(C(=O)NC1CCCCC1)N(C(=O)Cc1cccs1)C1CC1` (stereo unspecified) it was 2.03%. As for `Cc1c(CN2CCCC(C(=O)c3cccc(Cl)c3)C2)c(=O)n(-c2ccccc2)n1C` (stereo unspecified), the inhibition is -0.0762%. In the case of `CCCCNC(=O)Cn1nc(C)c(S(=O)(=O)N2CCOCC2)c1C` it was 4.53%; in that of `Nn1c(SCC(=O)NC2CCCC2)nnc1-c1ccccc1F`, -13.5%. With `CCOC(=O)Cc1csc(SCC(=O)Nc2ccc(C)cc2F)n1` the figure was 0.767%; with `COc1ccccc1C1=CC(=O)C[C@H](c2ccc(F)cc2)C1`, 4.4%. With `O=C(NCCN1CCN(Cc2ccccc2)CC1)c1cc2c(=O)[nH]c3ccccc3c2s1` the figure was -24.6%.

In the case of `O=c1cc(CN2CCN(c3cccc(Cl)c3)CC2)c2cc3c(cc2o1)CCCC3`, the inhibition is -7.58%. As for `CCCCN(C(=O)C1CCC1)c1c(N)n(Cc2ccccc2)c(=O)[nH]c1=O`, the inhibition was -6.33%. Take `CCCSc1nsc(N)n1`: the inhibition was -5.55%. Regarding `CCOc1ccccc1N1CCN(C(=O)COc2ccc3c(C)cc(=O)oc3c2)CC1`, the inhibition was 20.8%. With `CCCCN1C(=O)C(=O)N(CC(=O)Nc2cccc(C(C)=O)c2)C1=O` the figure was 2.29%; with `COc1cc2[nH]c(=O)n(Cc3ccc(C(=O)NC4CCN(Cc5ccccc5)CC4)cc3)c(=O)c2cc1OC`, 90.8% (active); with `CC1CCN(C(=O)COC(=O)CCC(=O)c2cccs2)CC1`, 24%. On to `Cc1ccc(OCCNC(=O)CN2C(=O)NC3(CCCC3)C2=O)cc1`, for which the inhibition was 1.97%. In the case of `COc1ccccc1-c1cc(C(=O)NCCCn2ccnc2)no1` it was 45.9% (active); in that of `CC1CCN(CC(O)COc2ccc(C(=O)c3ccccc3)cc2)CC1` (stereo unspecified), 2.36%; in that of `CC1CCC(NC(=O)CNC(=O)c2ccc3ccccc3c2)CC1` (stereo unspecified), -11%. In the case of `OCC[C@H]1C[C@H](O)[C@@H](O)[C@]2(CCc3ccccc3O2)O1` it was 4.64%; in that of `O=C(CCCNS(=O)(=O)c1cccc2nsnc12)NCCN1CCN(c2ccccc2F)CC1`, 78.8% (active); in that of `CC(C)C(=O)Nc1c2c(nn1-c1ccccc1)CSC2`, 7.83%. With `Cc1[nH]c2ccccc2c1/C=N/NC(=O)CNC(=O)c1ccc2c(c1)OCO2` the figure was -12.8%; with `CCN(CC(=O)Nc1cc(Cl)ccc1C)C(=O)CSCc1ccccc1`, 6.06%. Take `CCCCN(C(=O)CSCC(=O)Nc1ccc(OC)cc1)c1c(N)n(CCC)c(=O)[nH]c1=O`: the inhibition is 9.85%. In the case of `CCOC(=O)c1cn(CC(=O)Nc2ccc(C(C)C)cc2)nn1` it was -8.92%; in that of `Cc1cc(C)n2nc(C(=O)Nc3cccc(S(=O)(=O)N4CCOCC4)c3)nc2n1`, 7.16%. With `Brc1ccc(CN2CC[C@H]3C=CCc4cccc(c43)C2)cc1` the figure was -16.8%; with `COc1ccccc1S(=O)(=O)NCc1ccc(C(=O)N(C)Cc2ccc(F)cc2)cc1`, -9.99%. Regarding `S=C(Nc1cccc(Cl)c1)Nc1ccc2c(c1)OCCO2`, the inhibition was 3.88%. With `COc1ccc(-c2c(C#Cc3ccccc3)c3ccccc3n2C)cc1` the figure was 9.11%; with `CCCSc1ncccc1C(=O)O`, -16.5%. With `Cc1ccc2c(c1)C1CN(C)CCC1N2S(=O)(=O)c1cccc(F)c1` (stereo unspecified) the figure was -6.37%. Consider `Cc1ccc2c(c1)N(C(=O)CCC(=O)NCc1cccnc1)CCO2`, for which the inhibition was 13.2%. With `O=C(CC1(O)C(=O)N(CN2CCOCC2)c2ccccc21)c1ccccc1` (stereo unspecified) the figure was 30.3% (active); with `Cc1c(C)c2c(OCC(=O)NCCCO)cc3c(c2oc1=O)CCC(C)(C)O3`, -0.698%. As for `CCOc1ncccc1C(=O)OCC(=O)N1c2ccccc2CC1C` (stereo unspecified), the inhibition is -9.6%. On to `CCn1c(=O)cc(OCC(=O)NCCCN2CCN(c3cccc(Cl)c3)CC2)c2ccccc21`, for which the inhibition was 78.9% (active). In the case of `O=C(COC(=O)CNC(=O)c1ccco1)Nc1ccc(F)cc1` it was -3.88%; in that of `O=C(Cc1ccccc1)NCc1ccc(F)cc1`, 7.68%; in that of `COc1cccc(-n2c(Cc3cc(=O)[nH]c(=O)[nH]3)nnc2SCC(=O)Nc2ccccc2)c1`, -4.57%. In the case of `CCOC(=O)N1CCN(C(=O)c2cc3c(-c4ccc(Cl)cc4)nn(C)c3s2)CC1` it was 5.45%; in that of `Cc1cc(NC(=O)Nc2ccccc2)n(-c2ccccc2)n1`, 31.4% (active). For the compound `Cn1c(C(=O)NCCCN2CCN(c3cccc(Cl)c3)CC2)cc2c(=O)n(C)c3ccccc3c21`, the inhibition is 95.2% (active). `O=C(Nc1ccncc1)c1ccc([N+](=O)[O-])cc1Cl`: the inhibition was 0.87%.

With `O=C(NC1CCN(Cc2ccccc2)CC1)c1cc(Br)c(Br)[nH]1`, the inhibition was 78.3% (active).

In the case of `Cc1cccc(N2CCN(Cc3c(C)n(C)n(-c4ccccc4)c3=O)CC2)c1C`, the inhibition is 41.2% (active). In the case of `COc1ccc([N+](=O)[O-])cc1N(CC(O)Cn1nnc2ccccc21)S(=O)(=O)c1ccc(C)cc1` (stereo unspecified) it was 12.1%. In the case of `O=C(Nc1ccc(S(=O)(=O)N2CCOCC2)cc1)c1ccc2ncsc2c1` it was 16.7%; in that of `Cc1cc(C)cc(C(=O)NCC(=O)OCC(=O)N2CCCCC2)c1`, 1.51%; in that of `Cc1ccc(S(=O)(=O)N2CCOCC2)cc1C(=O)Nc1ccccc1N1CCCC1`, 3.22%. As for `COc1ccc(C(=O)NCCc2ccc(S(N)(=O)=O)cc2)cc1OC`, the inhibition is 14%. As for `OCCC1CN(Cc2cnc(-c3ccccc3)s2)CCN1CCc1ccccc1` (stereo unspecified), the inhibition is -6.7%. In the case of `O=C(COc1ccccc1O)NC1CCCC1` it was 1.67%. With `CS(=O)(=O)c1ccc2nc(NC(=O)C3CCCCC3)sc2c1` the figure was 30.6% (active). In the case of `COc1ccc(-c2cc(=O)c3c(O)cc(O[C@@H]4O[C@H](CO[C@@H]5O[C@@H](C)[C@H](O)[C@@H](O)[C@H]5O)[C@@H](O)[C@H](O)[C@H]4O)cc3o2)cc1O` it was 3.3%; in that of `CC1CN(C2CCN(C(=O)COc3ccccc3)CC2)CC(C)O1` (stereo unspecified), -12.1%.

`CCOc1ccc(S(=O)(=O)NCCC(=O)NCC2CCCO2)cc1` (stereo unspecified): the inhibition is 6.91%. In the case of `COC(=O)c1cc(S(=O)(=O)NCC2CCN(Cc3ccc(Cl)cc3)CC2)cn1C` it was -3.52%; in that of `COC(=O)c1c(C)[nH]c(C(=O)/C=C/c2ccc(Cl)cc2)c1C`, 40.8% (active); in that of `COc1ccccc1N1CCN(CC(=O)Nc2ccnn2C2CCCC2)CC1`, 14.3%. In the case of `CCOc1ccccc1NC(=O)CCS(=O)(=O)c1cccc2nsnc12` it was 4.79%; in that of `CCCCN(C)c1ccc([N+](=O)[O-])cc1`, -0.645%; in that of `COCCn1c(C)cc(C(=O)COC(=O)CNC(=O)c2ccco2)c1C`, -8.05%. Take `CCC(CC)C(=O)Nc1ccc(S(=O)(=O)Nc2nccs2)cc1`: the inhibition was 32.1% (active).

For the compound `CN(C)C(CNC(=O)c1cccc(S(=O)(=O)Nc2ccc(Br)cc2)c1)c1ccco1` (stereo unspecified), the inhibition was 22.1%.

Consider `COc1ccc(Cc2nnc(SCC(=O)N(c3ccccc3)C(C)C)n(N)c2=O)cc1`, for which the inhibition was -8.57%. In the case of `CCOc1ccc(C(C)=O)cc1COC(=O)CN1C(=O)NC2(CCCC2)C1=O` it was 5.14%.

Usually inhibition stands for the relative decrease from the control value, in per cent.
